What all share (conditions): mRNA level, 48 h; actives raise or lower the signal
Read-out in experiment [1]: Bcl-2 (BID) gene, BID (gene 637)
Kind of experiment: LTEA_HepaRG_BID: Life Technologies and Expression Analysis (LTEA) Assay for Bcl-2 (BID) gene using HepaRG (AID 2283476). Summed up:
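Duplicate 48 h treatments of HepaRG cells in serum-free induction medium spanned 100 uM downward in half-log steps, 0.5% DMSO. Transcript change quantified by qRT-PCR against three housekeeping genes, fitted up or down versus DMSO.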

Read-out in experiment [2]: Caspase-3 (Homo sapiens) (UniProt P42574)
Kind of experiment: LTEA_HepaRG_CASP3: Life Technologies and Expression Analysis (LTEA) Assay for cysteine-aspartic acid protease (CASP3) using HepaRG (AID 2283477). Summed up:
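Read-out is CASP3 mRNA level by TaqMan qRT-PCR in human HepaRG cells after 48 h chemical exposure. Eight half-log concentrations topping at 100 uM were tested in 0.5% DMSO; gain or loss was fitted relative to DMSO.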

Read-out in experiment [3]: Cytochrome P450 (CYP24A1), CYP24A1 (gene 1591)
Briefly: LTEA_HepaRG_CYP24A1: Life Technologies and Expression Analysis (LTEA) Assay for Cytochrome P450 (CYP24A1) using HepaRG (AID 2283478). An outline of the steps: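 HepaRG, 48 h chemical exposure, 8-pt half-log CRC from 100 uM, 0.5% DMSO vehicle, duplicates. Endpoint: CYP24A1 mRNA by Fluidigm TaqMan qRT-PCR, normalized ACTB/GAPDH/POLR2A; gain/loss fit vs DMSO.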

Read-out in experiment [4]: Cytochrome P450 (CYP1A2), CYP1A2 (gene 1544)
Kind of experiment: LTEA_HepaRG_CYP1A2: Life Technologies and Expression Analysis (LTEA) Assay for Cytochrome P450 (CYP1A2) using HepaRG (AID 2283479). Summed up: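 CYP1A2 transcript induction or loss, quantified by Fluidigm qRT-PCR against three housekeeping genes, was fitted bidirectionally against 0.5% DMSO controls. Human HepaRG cells received eight half-log concentrations from 100 uM over 48 h.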

Read-out in experiment [5]: cysteine-aspartic acid protease (CASP8), CASP8 (gene 841)
Briefly: LTEA_HepaRG_CASP8: Life Technologies and Expression Analysis (LTEA) Assay for cysteine-aspartic acid protease (CASP8) using HepaRG (AID 2283480). An outline of the steps:
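Concentration-response in duplicate up to 100 uM (half-log steps, 0.5% DMSO) on differentiated HepaRG cultures for 48 h. Expression change of CASP8 mRNA is determined by TaqMan qRT-PCR with housekeeping-gene normalization.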

Read-out in experiment [6]: Cytochrome P450 (CYP2B6), CYP2B6 (gene 1555)
Briefly: LTEA_HepaRG_CYP2B6: Life Technologies and Expression Analysis (LTEA) Assay for Cytochrome P450 (CYP2B6) using HepaRG (AID 2283481). An outline of the steps: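 HepaRG cells plated 48 h, switched to serum-free induction medium, then dosed 48 h (8 points, half-log from 100 uM, 0.5% DMSO). RNA isolated; CYP2B6 expression measured by qRT-PCR; gain or loss fitted relative to DMSO.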

Read-out in experiment [7]: Cytochrome P450 2C19 (Homo sapiens) (UniProt P33261)
Briefly: LTEA_HepaRG_CYP2C19: Life Technologies and Expression Analysis (LTEA) Assay for CYP2C19 using HepaRG (AID 2283482). Summed up:
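Transcript levels of CYP2C19 were quantified by qRT-PCR after HepaRG cells were treated for 48 hours with test chemicals up to 100 uM (eight half-log concentrations, 0.5% DMSO vehicle). Gain or loss of signal was fitted relative to DMSO.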

Read-out in experiment [8]: CYP2C8 (gene 1558)
Briefly: LTEA_HepaRG_CYP2C8: Life Technologies and Expression Analysis (LTEA) Assay for CYP2C8 using HepaRG (AID 2283483). Summed up: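 This is a transcriptional endpoint in HepaRG cultures: 48 h exposure, highest concentration 100 uM. CYP2C8 mRNA is quantified by TaqMan qRT-PCR.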

Read-out in experiment [9]: CYP2C9 (gene 1559)
Kind of experiment: LTEA_HepaRG_CYP2C9: Life Technologies and Expression Analysis (LTEA) Assay for CYP2C9 using HepaRG (AID 2283484). Summed up:
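Eight-point concentration-response (highest 100 uM, half-log dilutions) in HepaRG cells for 48 h; CYP2C9 expression by qRT-PCR normalized to ACTB, GAPDH, POLR2A. Bidirectional fit, DMSO baseline.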

Read-out in experiment [10]: CYP2E1 (gene 1571)
Kind of experiment: LTEA_HepaRG_CYP2E1: Life Technologies and Expression Analysis (LTEA) Assay for CYP2E1 using HepaRG (AID 2283485). An outline of the steps:
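CYP2E1 transcript measured by Fluidigm qRT-PCR against three housekeeping genes in human HepaRG cells treated 48 h (top 100 uM, half-log steps, 0.5% DMSO vehicle). Gain or loss fitted relative to DMSO baseline.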

Read-out in experiment [11]: CYP4A11 (gene 1579)
Briefly: LTEA_HepaRG_CYP4A11: Life Technologies and Expression Analysis (LTEA) Assay for CYP4A11 using HepaRG (AID 2283486). An outline of the steps: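 HepaRG, 48 h chem exposure, 8 conc (100 uM top, half-log), 0.5% DMSO vehicle; qRT-PCR readout, housekeeping-gene normalized; bidirectional curve fit vs DMSO baseline.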

Read-out in experiment [12]: Cytochrome P450 3A4 (Homo sapiens) (UniProt P08684)
Kind of experiment: LTEA_HepaRG_CYP3A4: Life Technologies and Expression Analysis (LTEA) Assay for CYP3A4 using HepaRG (AID 2283487). Summed up:
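In a human hepatic line (HepaRG), duplicate wells were treated 48 h with up to 100 uM chemical in half-log dilutions. Endpoint: CYP3A4 mRNA induction or loss relative to 0.5% DMSO vehicle, by qRT-PCR.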

Read-out in experiment [13]: DNA damage-inducible transcript 3 (DDIT3), DDIT3 (gene 1649)
Kind of experiment: LTEA_HepaRG_DDIT3: Life Technologies and Expression Analysis (LTEA) Assay for DNA damage-inducible transcript 3 (DDIT3) using HepaRG (AID 2283488). Summed up:
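DDIT3 transcript was quantified by qRT-PCR with ACTB/GAPDH/POLR2A normalization after 48 h chemical treatment of differentiated HepaRG cells in 0.5% DMSO. Dosing was eight-point, half-log, top 100 uM, duplicate wells. Curves fitted bidirectionally versus DMSO.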

Read-out in experiment [14]: Pro-epidermal growth factor (Homo sapiens) (UniProt P01133)
Briefly: LTEA_HepaRG_EGF: Life Technologies and Expression Analysis (LTEA) Assay for Epidermal growth factor (EGF) using HepaRG (AID 2283489). An outline of the steps:
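HepaRG, 48 h dosing, 100 uM top, half-log x8, 0.5% DMSO. Readout: TaqMan qRT-PCR (Fluidigm array), housekeeping-normalized. Gain or loss of signal fit vs DMSO.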

Read-out in experiment [15]: Early growth response protein 1 (EGR1) transcription factor, EGR1 (gene 1958)
Briefly: LTEA_HepaRG_EGR1: Life Technologies and Expression Analysis (LTEA) Assay for Early growth response protein 1 (EGR1) transcription factor using HepaRG (AID 2283490). Summed up: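 EGR1 expression change in human HepaRG after 48 h chemical exposure, assessed by housekeeping-normalized qRT-PCR; concentration-response up to 100 uM, fitted in both directions against DMSO controls.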

Read-out in experiment [16]: Ezrin (EZR), EZR (gene 7430)
Kind of experiment: LTEA_HepaRG_EZR: Life Technologies and Expression Analysis (LTEA) Assay for Ezrin (EZR) using HepaRG (AID 2283491). Summed up:
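Gain or loss of EZR mRNA is scored relative to 0.5% DMSO in human HepaRG cultures treated 48 h with test chemicals in duplicate, eight half-log concentrations from 100 uM.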

Read-out in experiment [17]: Cytochrome P450 3A7 (Homo sapiens) (UniProt P24462)
Briefly: LTEA_HepaRG_CYP3A7: Life Technologies and Expression Analysis (LTEA) Assay for CYP3A7 using HepaRG (AID 2283492). Summed up:
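Human HepaRG liver cells, 48 h post-plating, switched to serum-free induction medium and exposed in duplicate for 48 h. Dosing: 100 uM top, half-log dilutions, 8 points, 0.5% DMSO vehicle. Read-out: CYP3A7 mRNA, gain or loss fitted against DMSO baseline.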

Read-out in experiment [18]: CYP3A5 (gene 1577)
Kind of experiment: LTEA_HepaRG_CYP3A5: Life Technologies and Expression Analysis (LTEA) Assay for CYP3A5 using HepaRG (AID 2283493). Summed up:
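mRNA levels were quantified by qRT-PCR on Fluidigm arrays and normalized to three housekeeping genes. Differentiated HepaRG cells received 48 h exposure (top 100 uM, half-log steps, 0.5% DMSO vehicle, duplicate); bidirectional fitting versus DMSO.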

Read-out in experiment [19]: Fatty Acid-Binding Protein 1 (FABP1), FABP1 (gene 2168)
Kind of experiment: LTEA_HepaRG_FABP1: Life Technologies and Expression Analysis (LTEA) Assay for Fatty Acid-Binding Protein 1 (FABP1) using HepaRG (AID 2283494). An outline of the steps: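 Values reflect bidirectional concentration-response fitting of FABP1 mRNA change against 0.5% DMSO controls. Human HepaRG cultures received eight half-log doses (top 100 uM) for 48 h; expression quantified by TaqMan qRT-PCR with housekeeping-gene normalization.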

Read-out in experiment [20]: Cytochrome P450 4A22 (Homo sapiens) (UniProt Q5TCH4)
Kind of experiment: LTEA_HepaRG_CYP4A22: Life Technologies and Expression Analysis (LTEA) Assay for Cytochrome P450 4A22 (CYP4A22) using HepaRG (AID 2283495). An outline of the steps: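 Readout is CYP4A22 transcript induction or loss, quantified by qRT-PCR and normalized to ACTB, GAPDH and POLR2A. Human HepaRG cells receive test chemicals for 48 h at eight half-log concentrations from 100 uM in 0.5% DMSO.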

Calls of active or inactive are those of the source. Rule for the calls: active = hit-call score of the fitted dose curve at least 0.9, where 1 is the maximum; inactive = score below 0.9.

Chain of Cytochrome P450 3A4 (Homo sapiens) (P08684 whole entry, looked up): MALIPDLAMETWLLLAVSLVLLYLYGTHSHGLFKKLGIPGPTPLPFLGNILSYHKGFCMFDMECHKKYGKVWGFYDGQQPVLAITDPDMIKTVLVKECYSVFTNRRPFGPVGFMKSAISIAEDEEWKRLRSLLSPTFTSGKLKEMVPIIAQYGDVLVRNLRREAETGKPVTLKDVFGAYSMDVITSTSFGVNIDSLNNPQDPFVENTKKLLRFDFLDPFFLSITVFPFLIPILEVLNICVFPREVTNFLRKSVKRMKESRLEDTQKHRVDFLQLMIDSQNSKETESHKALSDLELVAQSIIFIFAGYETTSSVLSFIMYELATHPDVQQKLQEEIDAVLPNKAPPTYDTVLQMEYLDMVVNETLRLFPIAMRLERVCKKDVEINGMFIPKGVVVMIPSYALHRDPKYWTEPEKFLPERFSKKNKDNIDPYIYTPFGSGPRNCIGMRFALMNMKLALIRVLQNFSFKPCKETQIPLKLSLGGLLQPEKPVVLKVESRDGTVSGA
Chain of Caspase-3 (Homo sapiens) (P42574 whole entry, looked up): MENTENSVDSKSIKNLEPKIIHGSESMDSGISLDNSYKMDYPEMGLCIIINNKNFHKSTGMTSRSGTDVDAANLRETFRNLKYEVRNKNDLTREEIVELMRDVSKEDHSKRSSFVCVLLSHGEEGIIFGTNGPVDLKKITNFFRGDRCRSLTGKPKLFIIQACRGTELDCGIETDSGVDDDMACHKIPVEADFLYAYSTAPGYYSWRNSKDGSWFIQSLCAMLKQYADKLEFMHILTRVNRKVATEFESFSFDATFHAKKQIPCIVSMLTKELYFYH
Chain of Cytochrome P450 3A7 (Homo sapiens) (P24462 whole entry, looked up): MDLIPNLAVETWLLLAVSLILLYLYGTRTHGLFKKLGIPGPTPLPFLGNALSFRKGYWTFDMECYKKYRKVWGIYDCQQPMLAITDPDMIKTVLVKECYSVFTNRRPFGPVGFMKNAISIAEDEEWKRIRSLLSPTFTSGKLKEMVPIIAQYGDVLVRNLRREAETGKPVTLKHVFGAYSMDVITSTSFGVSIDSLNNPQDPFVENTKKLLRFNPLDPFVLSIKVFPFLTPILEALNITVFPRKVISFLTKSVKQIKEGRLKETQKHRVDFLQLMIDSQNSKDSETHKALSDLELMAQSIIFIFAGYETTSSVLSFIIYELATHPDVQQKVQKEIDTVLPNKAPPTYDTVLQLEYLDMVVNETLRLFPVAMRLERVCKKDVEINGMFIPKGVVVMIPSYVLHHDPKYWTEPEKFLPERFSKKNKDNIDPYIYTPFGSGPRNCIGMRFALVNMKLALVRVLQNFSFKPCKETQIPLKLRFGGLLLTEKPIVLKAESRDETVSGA
Chain of Cytochrome P450 2C19 (Homo sapiens) (P33261 whole entry, looked up): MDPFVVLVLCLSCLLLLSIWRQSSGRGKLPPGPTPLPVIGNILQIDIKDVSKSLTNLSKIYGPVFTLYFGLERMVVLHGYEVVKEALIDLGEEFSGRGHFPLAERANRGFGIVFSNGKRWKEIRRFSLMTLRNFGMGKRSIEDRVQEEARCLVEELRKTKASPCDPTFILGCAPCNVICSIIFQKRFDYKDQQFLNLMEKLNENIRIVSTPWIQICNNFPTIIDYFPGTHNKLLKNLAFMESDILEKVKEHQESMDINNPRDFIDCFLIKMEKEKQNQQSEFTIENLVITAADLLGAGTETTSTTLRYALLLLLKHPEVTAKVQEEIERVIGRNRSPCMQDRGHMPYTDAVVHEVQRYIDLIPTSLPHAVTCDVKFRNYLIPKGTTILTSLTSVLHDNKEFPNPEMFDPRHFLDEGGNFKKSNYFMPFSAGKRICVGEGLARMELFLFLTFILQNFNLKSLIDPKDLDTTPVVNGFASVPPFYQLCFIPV

Take `CC(C)c1cccc(C(C)C)c1N1C(=O)c2ccc(O)cc2C1=O`: the call in experiment [1], in experiment [2], in [3], in [4], in [5] and in experiment [8] was inactive. Further, the call in experiment [9], in experiment [14], in experiment [16] and in experiment [18] was inactive. Further, the AC50 in [6] is 88.6 µM (active); in [7], 91.5 µM (active); in [10], 89.7 µM (active); in experiment [11], 72 µM (active); in [12], 11.6 µM (active); in experiment [13], 74.9 µM (active). For the same molecule, the AC50 in experiment [15] is 86.2 µM (active); in [17], 87.9 µM (active); in experiment [19], 77.7 µM (active); in [20] it was 72 µM (active).

`C=CC(=C)CCC=C(C)C`: the call in experiment [1], in [2], in experiment [3], in experiment [5], in experiment [6] and in experiment [7] was inactive. Further, the molecule was classed as inactive in experiment [8], in [9], in experiment [10], in [11], in experiment [12] and in experiment [14]. Further, the result in experiment [15], in experiment [16], in experiment [17], in [18], in experiment [19] and in [20] was inactive. Moreover, in experiment [4], the AC50 was 27.2 µM (active).

On to `CCn1nc(Cc2ccccc2)cc1C1CCN(C[C@H]2C[C@H](N(C)[C@@H](C(=O)O)C(C)C)C[C@@H]2c2cccc(F)c2)CC1`, for which the molecule was called inactive in [1], in [2], in experiment [3], in experiment [5], in [12] and in experiment [14]. For the same molecule, the molecule was called inactive in experiment [15], in [16], in experiment [17], in experiment [18] and in experiment [19]. Moreover, the AC50 in [4] is 79.9 µM (active); in experiment [6], 13.7 µM (active); in experiment [7] it was 17.6 µM (active); in experiment [8] it was 24.6 µM (active); in [9], 27.8 µM (active); in [10] it was 20.4 µM (active). Also, the AC50 in experiment [11] is 50 µM (active); in experiment [13], 50 µM (active); in [20], 43.5 µM (active).

Take `CCCCCCCCO`: the call in [1], in [2], in experiment [3], in experiment [4], in [5] and in experiment [6] was inactive. For the same molecule, the molecule was called inactive in [7], in [8], in experiment [9], in experiment [10], in experiment [11] and in experiment [12]. Moreover, the molecule was classed as inactive in [14], in experiment [15], in [16], in experiment [17], in experiment [18] and in experiment [19]. Besides, the molecule was called inactive in experiment [20].

Turning to `CC(C)CCO`, the molecule was classed as inactive in experiment [1], in experiment [2], in experiment [3], in experiment [4], in [5] and in experiment [6]. Moreover, the call in [7], in experiment [8], in experiment [9], in experiment [10], in experiment [11] and in [12] was inactive. The call in experiment [13], in [15], in experiment [16], in [17], in experiment [18] and in [19] was inactive.

As to `CNS(=O)(=O)c1cc(C(=O)N2CCC(CCN3C4CCC3CC(n3c(C)nc5ccccc53)C4)(c3cccc(F)c3)CC2)c(Cl)cc1F` (stereo not given), the molecule was classed as inactive in experiment [1], in [2], in [3], in [5], in experiment [12] and in [14]. The molecule was classed as inactive in experiment [15] and in [18]. In addition, the AC50 was 27.2 µM (active) in [4]; 21.7 µM (active) in experiment [6]; 50 µM (active) in experiment [7]; 25.7 µM (active) in experiment [8]; 19.2 µM (active) in [9]; 17.7 µM (active) in experiment [10]. Moreover, the AC50 in experiment [11] is 18.5 µM (active); in experiment [16], 29.6 µM (active); in [17] it was 9.92 µM (active); in experiment [19] it was 18.4 µM (active); in [20], 22.7 µM (active).

(Values after PubChem BioAssay (EPA / NIEHS).)
